Our source for the composite z-score and z-score values is PubChem BioAssay.

For experiment [1], the system named is PRMT1 (protein arginine N-methyltransferase 1). Description: PRMT1 binders on small-molecule microarrays, primary screen, biochemical, small-molecule microarray, 635 nm fluorescence (AID 1088).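 Note: binding of Prmt1 protein to compounds spotted on small-molecule microarray slides.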 Particulars: small-molecule microarray binding, higher = more signal.
Experiment [2] can be described thus: yeast growth modulation, basal conditions, primary screen, YJM789 clinical isolate, OD600, 24 h (AID 1089).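 Note: growth of clinical yeast isolate S. cerevisiae YJM 789 seeded 1000 cells per well; test concentration not given here.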 Particulars: S. cerevisiae YJM789 growth, higher = more signal, called active from +8 up or from −8 down.
Experiment [3] is described as follows: fission yeast growth modulation, primary screen, strain 972, OD600, 24 h, no modulator (AID 1090).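 Note: basal condition with compound alone and no growth modifier present; test concentration not given here.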 Particulars: S. pombe 972 growth, higher = more signal, called active from +8 up or from −8 down.
Experiment [4] can be described thus: S. cerevisiae growth modulation with rapamycin, primary screen, strain BY4716, OD600, 96 h (AID 1091). Note: test concentration not given here. Particulars: higher = more signal, called active from +8 up or from −8 down.
For experiment [5], the target named is Torsin-1A-interacting protein 2 (Homo sapiens) (UniProt Q8NFQ8). As to the kind of experiment: LULL1 binders on small-molecule microarray, primary screen, cell lysate, human LULL1 lysate, 635/667 nm fluorescence (AID 1092).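 Note: probe is lysate of COS7 cells overexpressing human LULL1; score merges per-feature 667 nm fluorescence with signal-to-noise.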 Particulars: hLULL1 lysate binding, 635 nm fluorescence, higher = more signal.
The nature of experiment [6]: E. coli growth modulation, two-sided OD650, primary screen, E. coli filamentation project, strain DRC41, 24 h (AID 1093).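 Note: MC1000 strain lacking acrAB efflux and sulA so SOS filamentation is blocked; test concentration not given here.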 Particulars: OD650, 24 h, higher = more signal, called active from +8 up or from −8 down.
A short description of experiment [7]: small-molecule microarray binders of probe aLefty2, primary screen, biochemical, biotinylated probe, 635/667 nm fluorescence (AID 1094).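 Note: score merges spot fluorescence near 667 nm with spot signal-to-noise ratio.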 Particulars: higher = more signal.
In experiment [8] the test system is Noggin (protein binding on small-molecule microarray). As to the kind of experiment: Noggin binders on small-molecule microarray, primary screen, biochemical, 635/667 nm fluorescence (AID 1095).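 Note: score merges 667 nm feature fluorescence with signal to noise over triplicate slides.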 Particulars: 635 nm fluorescence, higher = more signal.
In experiment [9] the target is Neurogenic locus notch homolog protein 3 (Homo sapiens) (UniProt Q9UM47). Description: NOTCH3 binders on small-molecule microarray, primary screen, biochemical, 635/667 nm fluorescence (AID 1096). Particulars: NOTCH3 binding, 635 nm fluorescence, higher = more signal.
Experiment [10] in a line: small-molecule microarray binders of probe aEGFR, primary screen, biochemical, biotinylated probe, 635/667 nm fluorescence (AID 1097).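 Note: probe is a biotinylated anti-EGFR antibody binding compounds printed on slides; score combines fluorescence near 667 nm and signal to noise of each spot.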 Particulars: higher = more signal.
Experiment [11] has as its system Plasmodium falciparum Sir2 (PF13_0152, Sir2A). As to the kind of experiment: pfSir2 binders on small-molecule microarrays, primary screen, biochemical, small-molecule microarray, 635 nm fluorescence (AID 1098).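 Note: score merges spot fluorescence intensity with its signal-to-noise ratio.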 Particulars: small-molecule microarray binding, fluorescence 635 nm; higher = more signal.
The nature of experiment [12]: small-molecule microarray binders of probe aDKK1, primary screen, biochemical, biotinylated probe, 635/667 nm fluorescence (AID 1099).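 Note: score merges 667nm spot fluorescence with signal to noise across triplicate slides; reference of the scale not given here.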 Particulars: higher = more signal.
Experiment [13] is described as follows: small-molecule microarray binders of probe aCHRDL2, primary screen, biochemical, biotinylated probe, 635/667 nm fluorescence (AID 1100). Particulars: higher = more signal.
Experiment [14] is described as follows: splicing luciferase reporter signal modulators, primary screen, spliceosome inhibition project, cell-based, HEK293, splice +/- reporter (AID 1101).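 Note: HEK293 cells carrying a splicing-competent luciferase reporter gene; test concentration not given here.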 Particulars: luminescence, 24 h, higher = more signal, called active from +8 up or from −8 down. A general note: A reporter such as luciferase makes a cellular process visible.
The target of experiment [15] is Fibroblast growth factor 10 (Homo sapiens) (UniProt O15520). As to the kind of experiment: FGF10 binders on small-molecule microarrays, primary screen, biochemical, small-molecule microarray, 635 nm fluorescence (AID 1102). Particulars: FGF10 binding, fluorescence 635 nm, higher = more signal.
Experiment [16] has as its system glycogen synthase kinase-3 (GSK3A per assay name; protocol says GSK3B). Description: GSK3 binders on small-molecule microarrays, primary screen, biochemical, small-molecule microarray, 635 nm fluorescence, GSK3A (AID 1103). Note: the record names both GSK3A and GSK3B. Particulars: small-molecule microarray binding, fluorescence 635 nm; higher = more signal.
The target in experiment [17] is Epidermal growth factor receptor (Homo sapiens) (UniProt P00533). As to the kind of experiment: EGFR binders on small-molecule microarrays, primary screen, biochemical, small-molecule microarray, 635 nm fluorescence (AID 1104).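 Note: score merges 667 nm emission intensity with spot signal to noise over triplicate slides.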 Particulars: EGFR binding, higher = more signal.
For experiment [18], the target named is Follistatin-related protein 3 (Homo sapiens) (UniProt O95633). Description: FSTL3 binders on small-molecule microarrays, primary screen, biochemical, small-molecule microarray, 635 nm fluorescence (AID 1105).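 Note: score merges emission near 667 nm and signal to noise per printed spot across three slides.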 Particulars: FSTL3 binding, higher = more signal.
Experiment [19] has as its target Dickkopf-related protein 1 (Homo sapiens) (UniProt O94907). As to the kind of experiment: DKK1 binders on small-molecule microarrays, primary screen, biochemical, small-molecule microarray, 635 nm fluorescence scan (AID 1106).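 Note: score merges emission near 667 nm with signal to noise over three replicate slides.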 Particulars: DKK1 binding, higher = more signal.
Experiment [20] deals with Inhibin beta A chain (activin A). As to the kind of experiment: INHBA (activin A) binders on microarrays, primary screen, biochemical, small-molecule microarray, 635 nm fluorescence scan (AID 1107).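 Note: mouse activin A protein probed at 4.33 µg/mL on printed slides; score merges bound-protein fluorescence near 667 nm with spot signal-to-noise.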 Particulars: small-molecule microarray binding, higher = more signal.

Molecules are shown by their SMILES. Activity calls are given as the source filed them.

Sequence of Follistatin-related protein 3 (Homo sapiens) (O95633 whole entry, looked up): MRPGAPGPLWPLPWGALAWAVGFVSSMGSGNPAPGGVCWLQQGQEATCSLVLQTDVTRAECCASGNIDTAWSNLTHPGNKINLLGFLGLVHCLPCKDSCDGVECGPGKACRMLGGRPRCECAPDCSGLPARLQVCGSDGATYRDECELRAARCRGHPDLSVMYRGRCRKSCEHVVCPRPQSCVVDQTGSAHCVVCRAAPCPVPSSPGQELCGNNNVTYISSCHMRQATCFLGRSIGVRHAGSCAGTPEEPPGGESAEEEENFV
Sequence of Epidermal growth factor receptor (Homo sapiens) (P00533 whole entry, looked up): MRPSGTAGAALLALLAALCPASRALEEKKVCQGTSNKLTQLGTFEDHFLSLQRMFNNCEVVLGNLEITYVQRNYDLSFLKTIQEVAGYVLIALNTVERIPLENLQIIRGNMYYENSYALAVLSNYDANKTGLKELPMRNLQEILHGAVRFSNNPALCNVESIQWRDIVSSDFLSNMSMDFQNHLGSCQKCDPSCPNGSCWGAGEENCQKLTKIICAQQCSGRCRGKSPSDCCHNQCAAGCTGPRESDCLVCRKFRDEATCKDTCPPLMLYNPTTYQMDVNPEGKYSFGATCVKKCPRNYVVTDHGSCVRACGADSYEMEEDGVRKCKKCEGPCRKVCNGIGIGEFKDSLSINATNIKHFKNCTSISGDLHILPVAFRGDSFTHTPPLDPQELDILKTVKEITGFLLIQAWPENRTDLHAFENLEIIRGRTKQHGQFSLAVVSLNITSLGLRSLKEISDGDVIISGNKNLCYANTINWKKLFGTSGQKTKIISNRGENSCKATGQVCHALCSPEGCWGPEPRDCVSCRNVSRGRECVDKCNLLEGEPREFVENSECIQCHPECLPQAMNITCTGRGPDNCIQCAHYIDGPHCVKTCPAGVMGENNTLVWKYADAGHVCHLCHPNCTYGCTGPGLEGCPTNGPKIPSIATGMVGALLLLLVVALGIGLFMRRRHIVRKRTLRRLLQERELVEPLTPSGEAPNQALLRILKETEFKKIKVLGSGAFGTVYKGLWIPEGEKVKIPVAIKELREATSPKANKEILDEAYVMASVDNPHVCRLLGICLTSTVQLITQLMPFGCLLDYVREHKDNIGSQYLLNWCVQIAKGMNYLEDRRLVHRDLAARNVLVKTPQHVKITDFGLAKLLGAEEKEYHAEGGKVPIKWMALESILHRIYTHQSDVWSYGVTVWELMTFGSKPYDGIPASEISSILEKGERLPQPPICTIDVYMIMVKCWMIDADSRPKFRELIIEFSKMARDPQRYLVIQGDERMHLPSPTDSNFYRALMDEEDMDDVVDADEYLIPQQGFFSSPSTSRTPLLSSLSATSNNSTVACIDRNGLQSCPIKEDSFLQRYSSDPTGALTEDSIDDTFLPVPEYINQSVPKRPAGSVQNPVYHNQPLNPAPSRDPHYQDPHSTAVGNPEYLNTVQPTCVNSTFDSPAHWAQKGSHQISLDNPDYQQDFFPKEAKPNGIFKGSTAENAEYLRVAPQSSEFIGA
Sequence of Fibroblast growth factor 10 (Homo sapiens) (O15520 whole entry, looked up): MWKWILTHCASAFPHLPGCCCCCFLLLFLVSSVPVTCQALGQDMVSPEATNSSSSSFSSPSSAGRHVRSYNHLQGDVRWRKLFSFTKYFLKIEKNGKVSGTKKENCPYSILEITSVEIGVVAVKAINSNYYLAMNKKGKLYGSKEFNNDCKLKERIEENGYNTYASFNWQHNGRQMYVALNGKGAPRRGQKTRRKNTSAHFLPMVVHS
Sequence of Torsin-1A-interacting protein 2 (Homo sapiens) (Q8NFQ8 whole entry, looked up): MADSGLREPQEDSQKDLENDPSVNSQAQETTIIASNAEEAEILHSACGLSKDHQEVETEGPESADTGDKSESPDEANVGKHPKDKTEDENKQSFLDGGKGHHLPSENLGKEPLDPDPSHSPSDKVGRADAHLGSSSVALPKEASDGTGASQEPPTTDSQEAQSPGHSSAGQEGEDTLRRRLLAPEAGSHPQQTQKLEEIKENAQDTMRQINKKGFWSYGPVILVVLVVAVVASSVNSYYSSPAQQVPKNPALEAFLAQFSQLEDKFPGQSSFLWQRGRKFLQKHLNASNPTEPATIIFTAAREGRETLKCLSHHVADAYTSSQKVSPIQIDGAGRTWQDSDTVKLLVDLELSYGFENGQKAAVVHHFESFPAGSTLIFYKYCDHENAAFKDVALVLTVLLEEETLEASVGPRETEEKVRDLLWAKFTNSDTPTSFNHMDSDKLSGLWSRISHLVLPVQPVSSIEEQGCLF
Sequence of Dickkopf-related protein 1 (Homo sapiens) (O94907 whole entry, looked up): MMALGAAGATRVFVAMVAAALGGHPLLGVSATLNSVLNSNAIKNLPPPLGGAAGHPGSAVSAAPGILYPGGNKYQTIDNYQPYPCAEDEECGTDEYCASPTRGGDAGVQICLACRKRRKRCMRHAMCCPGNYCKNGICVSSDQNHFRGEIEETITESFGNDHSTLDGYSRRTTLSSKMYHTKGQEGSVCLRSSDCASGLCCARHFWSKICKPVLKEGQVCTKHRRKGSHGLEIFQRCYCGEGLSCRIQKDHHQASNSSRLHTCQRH
Sequence of Neurogenic locus notch homolog protein 3 (Homo sapiens) (Q9UM47 whole entry, looked up): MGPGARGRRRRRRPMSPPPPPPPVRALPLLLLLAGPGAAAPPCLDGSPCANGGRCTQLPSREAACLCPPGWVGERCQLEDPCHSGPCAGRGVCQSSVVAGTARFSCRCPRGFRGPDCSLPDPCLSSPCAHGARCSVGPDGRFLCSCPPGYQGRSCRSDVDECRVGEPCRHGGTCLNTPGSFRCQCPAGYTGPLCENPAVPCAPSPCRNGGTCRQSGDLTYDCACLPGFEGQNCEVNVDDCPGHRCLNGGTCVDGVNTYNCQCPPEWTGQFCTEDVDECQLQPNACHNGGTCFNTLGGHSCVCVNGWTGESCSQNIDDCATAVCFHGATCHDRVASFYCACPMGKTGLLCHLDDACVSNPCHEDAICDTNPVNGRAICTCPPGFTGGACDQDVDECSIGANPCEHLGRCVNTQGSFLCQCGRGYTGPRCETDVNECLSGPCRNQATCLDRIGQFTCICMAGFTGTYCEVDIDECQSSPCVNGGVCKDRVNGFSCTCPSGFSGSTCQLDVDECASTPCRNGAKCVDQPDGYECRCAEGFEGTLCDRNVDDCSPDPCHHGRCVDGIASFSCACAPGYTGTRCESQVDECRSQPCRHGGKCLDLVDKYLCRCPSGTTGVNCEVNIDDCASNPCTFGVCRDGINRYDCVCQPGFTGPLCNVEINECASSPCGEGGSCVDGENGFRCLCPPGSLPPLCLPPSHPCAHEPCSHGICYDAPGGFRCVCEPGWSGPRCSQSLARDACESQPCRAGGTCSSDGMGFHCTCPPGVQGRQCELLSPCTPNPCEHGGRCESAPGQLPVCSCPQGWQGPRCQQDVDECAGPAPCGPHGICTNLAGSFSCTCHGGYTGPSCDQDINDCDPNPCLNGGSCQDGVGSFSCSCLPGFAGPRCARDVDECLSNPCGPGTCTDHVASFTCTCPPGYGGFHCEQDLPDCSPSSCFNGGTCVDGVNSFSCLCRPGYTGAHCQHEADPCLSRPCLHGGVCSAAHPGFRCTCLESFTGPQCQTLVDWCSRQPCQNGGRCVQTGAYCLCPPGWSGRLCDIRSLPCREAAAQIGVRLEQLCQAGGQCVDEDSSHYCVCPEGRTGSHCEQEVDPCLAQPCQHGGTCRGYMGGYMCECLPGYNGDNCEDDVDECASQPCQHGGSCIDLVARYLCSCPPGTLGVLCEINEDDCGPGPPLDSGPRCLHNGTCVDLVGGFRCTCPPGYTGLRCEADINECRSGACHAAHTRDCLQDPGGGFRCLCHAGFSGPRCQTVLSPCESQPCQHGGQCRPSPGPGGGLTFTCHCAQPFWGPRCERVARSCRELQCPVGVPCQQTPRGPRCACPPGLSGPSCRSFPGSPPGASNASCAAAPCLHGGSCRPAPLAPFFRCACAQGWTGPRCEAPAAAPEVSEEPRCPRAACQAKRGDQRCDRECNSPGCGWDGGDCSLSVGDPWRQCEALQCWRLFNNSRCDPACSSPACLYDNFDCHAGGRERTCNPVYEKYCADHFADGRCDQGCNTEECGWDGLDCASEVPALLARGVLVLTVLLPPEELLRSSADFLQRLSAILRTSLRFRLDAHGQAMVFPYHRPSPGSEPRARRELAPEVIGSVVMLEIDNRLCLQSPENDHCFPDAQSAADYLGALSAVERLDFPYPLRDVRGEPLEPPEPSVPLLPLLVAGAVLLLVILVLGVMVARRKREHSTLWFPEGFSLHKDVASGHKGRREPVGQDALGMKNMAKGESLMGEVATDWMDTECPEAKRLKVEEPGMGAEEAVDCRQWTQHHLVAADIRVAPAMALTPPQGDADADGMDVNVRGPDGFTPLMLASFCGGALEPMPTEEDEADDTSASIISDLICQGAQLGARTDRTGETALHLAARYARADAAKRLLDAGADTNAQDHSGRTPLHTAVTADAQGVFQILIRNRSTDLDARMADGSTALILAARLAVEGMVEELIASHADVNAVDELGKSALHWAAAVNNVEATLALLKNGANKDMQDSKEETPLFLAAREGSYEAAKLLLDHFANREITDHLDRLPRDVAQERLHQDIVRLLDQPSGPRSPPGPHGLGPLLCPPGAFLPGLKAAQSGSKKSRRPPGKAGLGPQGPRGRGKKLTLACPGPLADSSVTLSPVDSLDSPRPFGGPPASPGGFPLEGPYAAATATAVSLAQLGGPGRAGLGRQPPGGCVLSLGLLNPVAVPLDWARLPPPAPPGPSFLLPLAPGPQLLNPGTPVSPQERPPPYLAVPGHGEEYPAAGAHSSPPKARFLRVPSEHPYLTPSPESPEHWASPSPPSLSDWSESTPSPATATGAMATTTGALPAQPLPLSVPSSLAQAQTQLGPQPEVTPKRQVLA

Consider `CN(C)CCCNC(=O)[C@@H]1c2ccccc2C(=O)N(C2Cc3ccccc3C2)[C@H]1c1ccc(CO)cc1`, for which the composite z-score in experiment [1] was 1.56; in experiment [5], 2.03; in experiment [7], -0.127; in [8] it was 0.0726; in [9], 0.241; in experiment [10], 0.111. The composite z-score in [11] was 1.78; in experiment [12], 0.227; in [13], 0.559; in experiment [15], -0.514; in [16], 1.27; in experiment [17] it was -0.741. In addition, the composite z-score was -0.12 in [18], -0.273 in [19] and 0.923 in experiment [20]. Also, the z-score was -0.463 (inactive) in experiment [2]; -0.271 (inactive) in [3]; -0.915 (inactive) in [4]; 0.688 (inactive) in experiment [6]; -0.196 (inactive) in experiment [14].
As to `Cc1ccc(S[C@]2(C(=O)NC3CC3)CC(=O)N(Cc3cc(C(F)(F)F)cc(C(F)(F)F)c3)[C@@H]2c2ccc(CO)cc2I)cc1`, the composite z-score in [1] is 1.28; in [5] it was 2.2; in [7], -0.242; in experiment [8], 0.502; in experiment [9] it was 0.409; in [10], 0.395. The composite z-score in experiment [11] was 1.8; in experiment [12] it was 0.679; in [13] it was -0.525; in experiment [15], 0.126; in [16], 0.322; in [17], -0.141. The composite z-score in [18] is 0.484; in experiment [19], -0.0211; in experiment [20], 1.15. For the same compound, the z-score in experiment [2] is -5.04 (inactive); in experiment [3], -3.38 (inactive); in experiment [4] it was -0.429 (inactive); in experiment [6] it was 0.545 (inactive); in [14] it was 0.0986 (inactive).
`CO[C@H]1O[C@H](CO)[C@@H](OC(=O)Nc2ccc(C(F)(F)F)cc2)[C@H](OC(=O)Nc2ccccc2-c2ccccc2)[C@@H]1OC(=O)Nc1ccccc1-c1ccccc1`: the composite z-score in [1] is 1.54; in [5], 2.4; in experiment [7] it was 0.33; in experiment [8] it was 1.32; in experiment [9], 1.02; in experiment [10], 0.0752. The composite z-score was 1.46 in [11]; 1.07 in experiment [12]; 0.61 in [13]; 1.04 in [15]; 1.29 in experiment [16]; 0.35 in [17]. The composite z-score in experiment [18] stood at 1.37; in experiment [19], 0.507; in experiment [20], 0.0026. The z-score is 0.94 (inactive) in [2]; 1.25 (inactive) in [3]; 4.92 (inactive) in experiment [4]; 0.193 (inactive) in experiment [6]; -0.0628 (inactive) in experiment [14].
Consider `C=C(COC)/C(=C/C[C@@H](OC(C)=O)c1ccccc1OCCO)c1cc(C(=O)OC)ccc1OC`, for which the composite z-score in experiment [1] was 1.37; in [5], 1.67; in experiment [7] it was -0.0873; in [8] it was 0.0363; in experiment [9] it was 0.455; in [10], -0.0141. For the same compound, the composite z-score was 1.01 in experiment [11]; -0.0445 in [12]; 0.012 in [13]; 1.23 in experiment [15]; -0.208 in experiment [16]; -0.676 in experiment [17]. The figures for the composite z-score in experiment [18], in experiment [19] and in experiment [20] were -0.0333, -0.343 and 0.416, respectively. In addition, the z-score in experiment [2] is 1.16 (inactive); in experiment [3], -0.145 (inactive); in experiment [4], -0.167 (inactive); in experiment [6], 0.174 (inactive); in experiment [14], 0.846 (inactive).
As to `Cc1ccc(S[C@]2(C(=O)NCC(F)(F)F)CC(=O)N(C3CCCCC3)[C@@H]2c2ccc(CO)cc2)cc1`, the composite z-score was 1.28 in [1]; 2.9 in experiment [5]; 0.0078 in [7]; -0.461 in [8]; -0.107 in experiment [9]; -0.194 in [10]. Also, the composite z-score was 1.58 in experiment [11]; 0.433 in experiment [12]; 0.83 in experiment [13]; 0.162 in experiment [15]; -0.374 in experiment [16]; -0.235 in experiment [17]. For the same compound, the composite z-score is -0.517 in experiment [18], -1.09 in [19] and -0.0076 in experiment [20]. Further, the z-score is 0.565 (inactive) in [2]; -0.211 (inactive) in experiment [3]; -0.0121 (inactive) in experiment [4]; 0.471 (inactive) in experiment [6]; 0.113 (inactive) in experiment [14].
